Laboratory results taken from the supplement of paper PMC3334620.
Whole data set: some 33,000 sequences, median “E-score (-0.5 to 0.5)” near -0.032, cut for the highest 2% near 0.36. For the sample, the highest values were picked, then their nearest neighbours and some sequences at random.

target: T1, Sko1 (UniProt Q02100); assay: PBM E-score (8-mer binding enrichment) (E-score (-0.5 to 0.5)); higher = stronger / more preferred TF binding; conditions: protein concentration: 200 nM; construct: GST-full length
T1 sequence: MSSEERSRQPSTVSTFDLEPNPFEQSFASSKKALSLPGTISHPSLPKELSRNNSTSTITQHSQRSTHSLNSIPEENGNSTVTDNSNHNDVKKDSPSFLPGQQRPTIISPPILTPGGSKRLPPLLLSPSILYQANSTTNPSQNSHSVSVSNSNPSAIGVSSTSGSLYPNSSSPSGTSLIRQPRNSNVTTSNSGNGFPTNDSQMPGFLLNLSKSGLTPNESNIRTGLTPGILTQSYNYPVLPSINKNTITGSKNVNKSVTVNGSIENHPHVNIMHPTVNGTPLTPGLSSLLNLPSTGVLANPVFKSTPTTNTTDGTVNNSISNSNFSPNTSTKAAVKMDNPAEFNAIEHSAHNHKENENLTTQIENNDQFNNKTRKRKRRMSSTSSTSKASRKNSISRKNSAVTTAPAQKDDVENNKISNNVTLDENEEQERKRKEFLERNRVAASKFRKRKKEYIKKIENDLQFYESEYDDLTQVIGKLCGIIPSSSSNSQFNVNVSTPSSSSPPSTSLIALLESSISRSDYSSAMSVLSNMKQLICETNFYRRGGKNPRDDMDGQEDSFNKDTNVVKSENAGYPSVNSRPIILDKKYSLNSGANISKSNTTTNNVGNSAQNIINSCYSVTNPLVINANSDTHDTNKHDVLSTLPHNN
Experimental: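 Universal 'all 10-mer' protein binding microarrays (Agilent AMADID 015681) probed with GST-tagged S. cerevisiae TFs (full-length or DBD) made by in vitro transcription/translation (PURExpress), about 100-200 nM. Bound TF was detected with fluorescent anti-GST. Each ungapped 8-mer (which stands for itself and its reverse complement) is scored by the PBM enrichment score (E-score), a modified Wilcoxon-Mann-Whitney statistic from -0.5 to +0.5, computed with the Universal PBM Analysis Suite. Scale: above 0.35 generally sequence-specific binding.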

Sequence | PBM E-score
CAAGGTCA | -0.144
CTTAAAGA | 0.00637
CTACGTGC | 0.354
CGTTGAGA | 0.0138
AGAATGAG | 0.0649
CTCCGCCC | -0.254
ATAGCGAG | -0.0959
AGGTGCTA | -0.0841
AAGTAAAG | -0.152
ACCGACGG | -0.181
CGAATACG | 0.406
ACCGTAGT | -0.122
ACGTGGCG | 0.368
AGGTATAT | 0.184
CAAGATTA | 0.11
ACATACGG | 0.0483
ATTACGAG | 0.36
GCCACGCA | 0.0845
AAAATTCC | -0.152
GACGCGTA | 0.388
CTTGACGC | 0.262
GCGTACCC | -0.00205

Sequence | PBM E-score
CCGTAGCC | -0.259
CTTGAAGA | -0.132
CGTAACAC | 0.374
AACCCACC | -0.0866
ATCACTCC | -0.0415
ACTTCTAA | -0.0244
CGCGTCAA | 0.34
CAACGTAC | 0.326
ACGTCTGA | 0.339
CGCGGAAC | -0.165
ATCATGAC | 0.407
ACTCTTCC | -0.0697
ATCCACTA | -0.0731
ATCAGTCA | 0.119
GTACGCAC | 0.303
CACTTTGG | -0.0531
AGCGTAGA | -0.0243
ACCTGCGC | -0.192
ACGTAATG | 0.492
CGGACGCA | -0.121
CCCGCTAC | -0.15
AATACGTC | 0.464

Sequence | PBM E-score
AGCGCGAT | -0.0488
ACGTACGA | 0.414
CGGTGACC | -0.172
ATGGCGTA | 0.449
AGAAGCTG | -0.0693
CCGCGTCA | 0.377
ACTGGTTA | 0.0712
ATGTGACC | -0.0234
GACGTCCA | 0.331
ACTTAGCG | 0.0634
AATGACTA | 0.0941
GAAAAAAC | 0.201
GCGTGCCA | -0.151
ACGTTTTA | 0.364
AAAGTAAC | 0.0224
ATACGACA | 0.363
ATACGACG | 0.234
ACTAACTA | -0.0162
TACGGTGA | 0.0938
AGGCACTA | -0.0926
AAGGATGG | 0.00772
AAGCGTAG | -0.0528

Sequence | PBM E-score
AGGACGAC | -0.114
ACGTACCG | 0.372
CCGTGTGC | -0.179
GTTACTCA | 0.0403
ACACGTCC | 0.214
CTTCGTAA | 0.287
GCATCTCC | -0.341
CCGGTGGA | -0.297
ATATGACC | 0.00457
ACGTTGTA | 0.394
ATCGTCAG | 0.263
CACGTACG | 0.406
ACATGACA | 0.217
ACAACTAA | 0.161
CTCAGCCC | -0.249
CATTCGTA | 0.317
CTTACGGC | -0.277
CCCGTAGC | -0.291
AAGACGCT | -0.168
CGGCGTCA | 0.241
GCACGTGA | 0.387
